Results from article PMC5540273 (PLoS ONE, 2017).

Key:
Conditions in all cases: concentration: 1 μM, replicates: in singlicate; n = 1
[1] = test system: T1, ERK5
T1 construct: gene MAPK7

[2] = test system: T2, ERK8
T2 construct: gene MAPK15

[3] = test system: ERN1
[4] = test system: T3, FAK
T3 construct: gene PTK2

[5] = test system: FER
[6] = test system: FES
[7] = test system: FGFR1
[8] = test system: FGFR2
[9] = test system: FGFR3
[10] = test system: FGFR4
[11] = test system: FGR
[12] = test system: FLT1
[13] = test system: FLT3-autoinhibited
[14] = test system: FLT3
[15] = test system: FLT4
[16] = test system: FRK
[17] = test system: FYN
[18] = test system: GAK
[19] = test system: T4, GCN2(Kin.Dom.2,S808G)
T4 construct: gene EIF2AK4

[20] = test system: GRK1
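Also: KINOMEscan kinase panel screen.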

Row | Compound | %Inh [1] [%] | %Inh [2] [%] | %Inh [3] [%] | %Inh [4] [%] | %Inh [5] [%] | %Inh [6] [%] | %Inh [7] [%] | %Inh [8] [%] | %Inh [9] [%] | %Inh [10] [%] | %Inh [11] [%] | %Inh [12] [%] | %Inh [13] [%] | %Inh [14] [%] | %Inh [15] [%] | %Inh [16] [%] | %Inh [17] [%] | %Inh [18] [%] | %Inh [19] [%] | %Inh [20] [%]
1 | OCCCNc1nccc(-c2c(-c3cccc(C(F)(F)F)c3)nn3cc(C(F)(F)F)ccc23)n1 [GW630813] | 0 | 0 | 0 | 0 | 8 | 0 | 0 | 0 | 0 | 0 | 16 | 24 | 0 | 0 | 12 | 0 | 0 | 8 | 0 | 100
2 | CN1C(=O)C(Nc2ccccc2)=C(c2ccccc2)C1=O [SB-300079] | 0 | 2 | 17 | 0 | 0 | 0 | 0 | 0 | 0 | 0 | 0 | 0 | 0 | 0 | 0 | 0 | 0 | 0 | 6 | 26
3 | CCc1ccc(-c2ccc3c(c2)-c2nn(C)cc2S(=O)(=O)N3C)cc1 | 5 | 36 | 0 | 5 | 6 | 0 | 16 | 0 | 0 | 0 | 0 | 0 | 0 | 30 | 0 | 0 | 5 | 0 | 9 | 12
4 | COc1cc2ncn(-c3cc(OCc4ccncc4Br)c(C(N)=O)s3)c2cc1OC [GW854278] | 0 | 0 | 24 | 0 | 2 | 0 | 43 | 16 | 29 | 7 | 20 | 0 | 22 | 26 | 68 | 8 | 0 | 58 | 0 | 0
5 | COc1cc2nccc(Nc3cccc(Oc4ccccc4)c3)c2cc1OC.Cl [GW284543] | 26 | 13 | 8 | 23 | 30 | 4 | 17 | 26 | 6 | 8 | 25 | 24 | 10 | 6 | 38 | 0 | 36 | 0 | 0 | 0
6 | CCc1nc(-c2cccc(C)c2)c(-c2ccncc2)s1 | 4 | 6 | 0 | 99.9 | 13 | 0 | 0 | 0 | 0 | 0 | 19 | 13 | 0 | 0 | 0 | 9 | 0 | 49 | 3 | 25
7 | Cc1nnc(-c2ccc(C)c(-c3ccc(C(=O)O)cc3)c2)o1 [GW608005] | 0 | 20 | 5 | 0 | 0 | 0 | 5 | 0 | 0 | 0 | 12 | 20 | 4 | 0 | 12 | 0 | 10 | 5 | 0 | 0
8 | Cl.c1ccc(Cn2cnc3cc(Nc4ncnc5ccccc45)ccc32)cc1 [GW272142] | 1 | 0 | 1 | 0 | 21 | 0 | 0 | 0 | 14 | 3 | 23 | 16 | 0 | 0 | 3 | 0 | 10 | 0 | 0 | 0
9 | Cc1ccc(-c2ccc3c(ccc4sc5c(c43)NC[C@@H](C)N=C5N(C)C)n2)cn1 | 2 | 8 | 0 | 0 | 1 | 0 | 0 | 0 | 0 | 0 | 1 | 1 | 0 | 0 | 0 | 0 | 0 | 0 | 0 | 0
10 | CCC(=O)c1c(-c2ccccc2)c2cc(Cl)ccc2c(=O)n1Cc1cc(S(C)(=O)=O)n(CCC(C)(C)O)n1 | 15 | 0 | 18 | 10 | 10 | 5 | 0 | 22 | 29 | 8 | 11 | 29 | 2 | 0 | 15 | 13 | 10 | 8 | 0 | 8
11 | Cc1nc(N(C)[C@H]2CN(C(=O)CC#N)CC[C@H]2C)c2cc[nH]c2n1 | 7 | 1 | 12 | 0 | 0 | 9 | 1 | 6 | 0 | 0 | 6 | 0 | 0 | 5 | 15 | 0 | 2 | 0 | 0 | 0
12 | Cc1nn2c(=O)cc(N3CCOCC3)nc2n1Cc1cccc(Cl)c1Cl [GSK2342769] | 0 | 18 | 0 | 0 | 14 | 6 | 1 | 30 | 15 | 5 | 24 | 27 | 9 | 0 | 34 | 0 | 0 | 1 | 3 | 3
13 | CN(C)c1cc(-c2ccc3c(N)n[nH]c3c2)nc(N)n1 [GSK2219329] | 0 | 0 | 0 | 0 | 16 | 0 | 0 | 2 | 7 | 0 | 19 | 20 | 0 | 0 | 19 | 0 | 11 | 0 | 0 | 0
14 | CCC(=O)c1c(-c2ccccc2)c2cc(Cl)ccc2c(=O)n1Cc1cc(S(C)(=O)=O)n(CC(N)=O)n1 | 0 | 0 | 0 | 0 | 0 | 0 | 6 | 9 | 2 | 0 | 0 | 0 | 0 | 0 | 0 | 0 | 0 | 0 | 0 | 24
15 | Cc1cccc(-c2nc(Nc3ccc4c(cnn4C)c3)c3ccccc3n2)n1 [GW876731] | 1 | 0 | 29 | 11 | 9 | 4 | 0 | 21 | 4 | 0 | 0 | 0 | 0 | 9 | 0 | 13 | 9 | 19 | 12 | 1
16 | CCCC(=O)Nc1n[nH]c2ncc(-c3cccc4ccccc34)cc12 [SB-642057] | 0 | 0 | 0 | 8 | 3 | 0 | 0 | 0 | 0 | 19 | 10 | 10 | 5 | 0 | 1 | 0 | 42 | 0 | 0 | 0

Row | Compound | %Inh [1] [%] | %Inh [2] [%] | %Inh [3] [%] | %Inh [4] [%] | %Inh [5] [%] | %Inh [6] [%] | %Inh [7] [%] | %Inh [8] [%] | %Inh [9] [%] | %Inh [10] [%] | %Inh [11] [%] | %Inh [12] [%] | %Inh [13] [%] | %Inh [14] [%] | %Inh [15] [%] | %Inh [16] [%] | %Inh [17] [%] | %Inh [18] [%] | %Inh [19] [%] | %Inh [20] [%]
17 | COc1ccc(CNC(=O)NC2CCN(c3ccnc(Nc4ccc(F)cc4)n3)C2)cc1 (centres unmarked) [GSK1379706] | 0 | 0 | 0 | 4 | 25 | 0 | 0 | 15 | 22 | 15 | 19 | 21 | 0 | 16 | 0 | 14 | 20 | 19 | 4 | 5
18 | COc1cc(Nc2nccc(N3CCC(NC(=O)C4COc5ccccc5O4)C3)n2)cc(OC)c1OC (centres unmarked) [GSK1379761] | 0 | 0 | 2 | 0 | 17 | 0 | 3 | 30 | 9 | 0 | 33 | 23 | 0 | 37 | 25 | 3 | 29 | 37 | 0 | 0
19 | Fc1cccc(CSc2nnc(-c3ccc4c(c3)CCO4)o2)c1 | 0 | 3 | 14 | 0 | 0 | 0 | 0 | 0 | 0 | 6 | 0 | 0 | 23 | 0 | 15 | 15 | 3 | 3 | 4 | 7
20 | Nc1ncnc2c1ncn2-c1cccc(F)c1 [SKF-97560] | 3 | 0 | 27 | 1 | 14 | 0 | 0 | 12 | 1 | 90.7 | 0 | 22 | 35 | 47 | 19 | 0 | 0 | 1 | 0 | 10
21 | O=C(Nc1n[nH]c2cc(-c3ccccc3F)ccc12)C1CC1 [SB-733371] | 16 | 43 | 0 | 0 | 0 | 1 | 1 | 0 | 0 | 0 | 14 | 29 | 0 | 38 | 0 | 0 | 0 | 0 | 0 | 12
22 | CCn1c(-c2nonc2N)nc2ccccc21 [SB-693162/GW549034] | 0 | 1 | 26 | 8 | 0 | 0 | 0 | 7 | 14 | 0 | 0 | 0 | 52 | 20 | 0 | 0 | 0 | 0 | 24 | 46
23 | COc1ccc(-c2cc3c(C)nc(N)nc3n([C@H]3CC[C@H](O)CC3)c2=O)cn1 | 0 | 0 | 0 | 0 | 0 | 0 | 0 | 0 | 0 | 0 | 0 | 0 | 0 | 0 | 0 | 0 | 0 | 0 | 0 | 0
24 | COc1cccc(-n2cnc3c(N)ncnc32)c1 [SKF-97416] | 0 | 8 | 43 | 4 | 0 | 4 | 7 | 0 | 0 | 0 | 0 | 0 | 9 | 28 | 0 | 0 | 0 | 26 | 8 | 24
25 | Cc1c(Cn2c(C)nn3c(=O)cc(N4CCO[C@H](C)C4)nc23)cccc1C(F)(F)F [GSK2373690] | 0 | 0 | 10 | 0 | 20 | 0 | 5 | 1 | 18 | 3 | 0 | 22 | 0 | 0 | 0 | 35 | 14 | 52 | 3 | 0
26 | COc1cccc(C2=C(N(C)c3ccccc3)C(=O)NC2=O)c1 [SB-334865] | 0 | 0 | 0 | 0 | 0 | 0 | 0 | 0 | 3 | 19 | 13 | 16 | 0 | 0 | 0 | 5 | 13 | 0 | 0 | 5
27 | FC(F)(F)c1ccc(-c2ncn(CCCN3CCOCC3)c2-c2ccncc2)cc1 [SB-217780] | 0 | 1 | 26 | 1 | 9 | 4 | 90 | 0 | 6 | 1 | 11 | 22 | 23 | 14 | 2 | 12 | 10 | 0 | 8 | 12
28 | O=c1cc(N2CCOCC2)nc2n(Cc3ccc(F)c(Cl)c3)ccn12 [GSK2297099] | 2 | 0 | 0 | 0 | 0 | 0 | 0 | 0 | 0 | 0 | 25 | 10 | 2 | 0 | 0 | 0 | 56 | 1 | 2 | 0
29 | Cc1cccc(-c2cc(-c3c[nH]nc3-c3ccccn3)ccn2)c1 [GW679395] | 0 | 0 | 0 | 0 | 4 | 0 | 0 | 0 | 0 | 4 | 36 | 13 | 0 | 0 | 0 | 15 | 16 | 82 | 0 | 3
30 | COc1cc2nccc(Nc3ccc(OCc4ccc(NC(C)=O)cc4)cc3)c2cc1OC.Cl [GW440135] | 0 | 25 | 0 | 0 | 4 | 8 | 4 | 47 | 26 | 0 | 29 | 83 | 0 | 73 | 92.4 | 7 | 1 | 7 | 4 | 22
31 | O=C(NCc1cccs1)c1cc(C(=O)c2c(Cl)cccc2Cl)c[nH]1 [GW823670] | 0 | 0 | 0 | 91.3 | 1 | 0 | 0 | 0 | 0 | 0 | 7 | 2 | 0 | 2 | 2 | 0 | 0 | 0 | 8 | 0
